Measured values as given in publication PMC9911399, “Two distinct binding modes provide the RNA-binding protein RbFox with extraordinary sequence specificity”.
Numbering of substitutions follows the chain as printed; changes in the protein carry UniProt numbers. Over roughly 16,000 sequences, “ka relative to ugcaugu” has its median near 0.0091; the highest 2% begin near 0.032. The full list was thinned out, with the highest values kept by preference.

B1: GUGGGCU (DNA:RNA)
RNA: GGGAGACCGGAAUUCAGAUUGUCCGUGGGCUUUAAAUCCCGUCGUAGCCACCA
DNA 1: CAATCTGAATTCCGGTCTCCC
DNA 2: TGGTGGCTACGACGGGATT
B2: CGUCAGA (DNA:RNA)
RNA: GGGAGACCGGAAUUCAGAUUGUCCCGUCAGAUUAAAUCCCGUCGUAGCCACCA
DNA 1: CAATCTGAATTCCGGTCTCCC
DNA 2: TGGTGGCTACGACGGGATT
B3: GGAGUGG (DNA:RNA)
RNA: B2 RNA with C25G, U27A, C28G, A29U, A31G
DNA 1: CAATCTGAATTCCGGTCTCCC
DNA 2: TGGTGGCTACGACGGGATT
B4: ACAUGGG (DNA:RNA)
RNA: B2 RNA with C25A, G26C, U27A, C28U, A29G, A31G
DNA 1: CAATCTGAATTCCGGTCTCCC
DNA 2: TGGTGGCTACGACGGGATT
B5: CCUAGUG (DNA:RNA)
RNA: B2 RNA with G26C, C28A, A29G, G30U, A31G
DNA 1: CAATCTGAATTCCGGTCTCCC
DNA 2: TGGTGGCTACGACGGGATT
B6: AAUUAGC (DNA:RNA)
RNA: B2 RNA with C25A, G26A, C28U, A31C
DNA 1: CAATCTGAATTCCGGTCTCCC
DNA 2: TGGTGGCTACGACGGGATT
B7: UUUAACA (DNA:RNA)
RNA: B2 RNA with C25U, G26U, C28A, G30C
DNA 1: CAATCTGAATTCCGGTCTCCC
DNA 2: TGGTGGCTACGACGGGATT
B8: GGGACGU (DNA:RNA)
RNA: B1 RNA with U26G, G28A, G29C, C30G
DNA 1: CAATCTGAATTCCGGTCTCCC
DNA 2: TGGTGGCTACGACGGGATT
B9: GGGGUGC (DNA:RNA)
RNA: B1 RNA with U26G, G29U, C30G, U31C
DNA 1: CAATCTGAATTCCGGTCTCCC
DNA 2: TGGTGGCTACGACGGGATT
B10: CCGGUGC (DNA:RNA)
RNA: B2 RNA with G26C, U27G, C28G, A29U, A31C
DNA 1: CAATCTGAATTCCGGTCTCCC
DNA 2: TGGTGGCTACGACGGGATT
B11: CGGGUGC (DNA:RNA)
RNA: B2 RNA with U27G, C28G, A29U, A31C
DNA 1: CAATCTGAATTCCGGTCTCCC
DNA 2: TGGTGGCTACGACGGGATT
B12: AGGGUGC (DNA:RNA)
RNA: B2 RNA with C25A, U27G, C28G, A29U, A31C
DNA 1: CAATCTGAATTCCGGTCTCCC
DNA 2: TGGTGGCTACGACGGGATT
B13: GGGUGCU (DNA:RNA)
RNA: B1 RNA with U26G, G28U
DNA 1: CAATCTGAATTCCGGTCTCCC
DNA 2: TGGTGGCTACGACGGGATT
B14: GGGUGCG (DNA:RNA)
RNA: B1 RNA with U26G, G28U, U31G
DNA 1: CAATCTGAATTCCGGTCTCCC
DNA 2: TGGTGGCTACGACGGGATT
B15: AGUCCCC (DNA:RNA)
RNA: B2 RNA with C25A, A29C, G30C, A31C
DNA 1: CAATCTGAATTCCGGTCTCCC
DNA 2: TGGTGGCTACGACGGGATT
B16: CUUCGCU (DNA:RNA)
RNA: B1 RNA with G25C, G27U, G28C
DNA 1: CAATCTGAATTCCGGTCTCCC
DNA 2: TGGTGGCTACGACGGGATT
B17: GCGUUAG (DNA:RNA)
RNA: B1 RNA with U26C, G28U, G29U, C30A, U31G
DNA 1: CAATCTGAATTCCGGTCTCCC
DNA 2: TGGTGGCTACGACGGGATT
B18: CUUGGGA (DNA:RNA)
RNA: B2 RNA with G26U, C28G, A29G
DNA 1: CAATCTGAATTCCGGTCTCCC
DNA 2: TGGTGGCTACGACGGGATT
B19: UUGUUGC (DNA:RNA)
RNA: B1 RNA with G25U, G28U, G29U, C30G, U31C
DNA 1: CAATCTGAATTCCGGTCTCCC
DNA 2: TGGTGGCTACGACGGGATT
B20: UGCUUUU (DNA:RNA)
RNA: B2 RNA with C25U, U27C, C28U, A29U, G30U, A31U
DNA 1: CAATCTGAATTCCGGTCTCCC
DNA 2: TGGTGGCTACGACGGGATT
B21: CCCCUGC (DNA:RNA)
RNA: B2 RNA with G26C, U27C, A29U, A31C
DNA 1: CAATCTGAATTCCGGTCTCCC
DNA 2: TGGTGGCTACGACGGGATT
B22: UCCUUGC (DNA:RNA)
RNA: B2 RNA with C25U, G26C, U27C, C28U, A29U, A31C
DNA 1: CAATCTGAATTCCGGTCTCCC
DNA 2: TGGTGGCTACGACGGGATT
B23: UGCUUUG (DNA:RNA)
RNA: B2 RNA with C25U, U27C, C28U, A29U, G30U, A31G
DNA 1: CAATCTGAATTCCGGTCTCCC
DNA 2: TGGTGGCTACGACGGGATT
B24: UUGCUUG (DNA:RNA)
RNA: B1 RNA with G25U, G28C, G29U, C30U, U31G
DNA 1: CAATCTGAATTCCGGTCTCCC
DNA 2: TGGTGGCTACGACGGGATT
B25: GUGCUAG (DNA:RNA)
RNA: B1 RNA with G28C, G29U, C30A, U31G
DNA 1: CAATCTGAATTCCGGTCTCCC
DNA 2: TGGTGGCTACGACGGGATT
B26: CUGCUUG (DNA:RNA)
RNA: B2 RNA with G26U, U27G, A29U, G30U, A31G
DNA 1: CAATCTGAATTCCGGTCTCCC
DNA 2: TGGTGGCTACGACGGGATT
B27: UGCUGCU (DNA:RNA)
RNA: B1 RNA with G25U, U26G, G27C, G28U
DNA 1: CAATCTGAATTCCGGTCTCCC
DNA 2: TGGTGGCTACGACGGGATT
B28: UUGCUAG (DNA:RNA)
RNA: B1 RNA with G25U, G28C, G29U, C30A, U31G
DNA 1: CAATCTGAATTCCGGTCTCCC
DNA 2: TGGTGGCTACGACGGGATT
B29: UUGUUAG (DNA:RNA)
RNA: B1 RNA with G25U, G28U, G29U, C30A, U31G
DNA 1: CAATCTGAATTCCGGTCTCCC
DNA 2: TGGTGGCTACGACGGGATT
B30: CUGCUGC (DNA:RNA)
RNA: B2 RNA with G26U, U27G, A29U, A31C
DNA 1: CAATCTGAATTCCGGTCTCCC
DNA 2: TGGTGGCTACGACGGGATT

Each binder was assayed against T1, RBFOX1 RRM (Homo sapiens, UniProt Q9NWB1 109-208) (assay: EMSA; HiTS-Eq, 1 nM pool, 10 min; buffer printed only for the single-RNA assays: 10 mM Tris pH 7.5, 150 mM NaCl, 3.4 mM EDTA, 0.001% NP-40, 30 C). Details: tags: His6 N-terminal (pET28a); label: 5' 32P.
T1 sequence: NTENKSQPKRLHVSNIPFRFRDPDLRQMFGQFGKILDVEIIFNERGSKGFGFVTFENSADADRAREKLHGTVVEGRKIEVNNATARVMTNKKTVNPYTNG
Summary of the method: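 Purified wild-type or mutant RbFox RRM at increasing concentrations was equilibrated with 1 nM of 5′-radiolabelled RNA carrying 7 randomized nucleotides for 10 min in 50 µL. Unbound RNA was separated by 8% native PAGE and sequenced. Relative association constants came from read-count changes of each RNA species compared with the control reaction, normalised to the cognate motif.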

In order of rising binding signal:
1. B7  0.00144 KA relative to UGCAUGU
2. B18  0.00252 KA relative to UGCAUGU
3. B6  0.00552 KA relative to UGCAUGU
4. B21  0.00603 KA relative to UGCAUGU
5. B4  0.0064 KA relative to UGCAUGU
6. B5  0.00931 KA relative to UGCAUGU
7. B2  0.00954 KA relative to UGCAUGU
8. B15  0.0101 KA relative to UGCAUGU
9. B17  0.0109 KA relative to UGCAUGU
10. B16  0.0136 KA relative to UGCAUGU
11. B10  0.0149 KA relative to UGCAUGU
12. B3  0.0151 KA relative to UGCAUGU
13. B22  0.0155 KA relative to UGCAUGU
14. B12  0.0198 KA relative to UGCAUGU
15. B20  0.0211 KA relative to UGCAUGU
16. B1  0.0216 KA relative to UGCAUGU
17. B30  0.0217 KA relative to UGCAUGU
18. B14  0.023 KA relative to UGCAUGU
19. B8  0.0238 KA relative to UGCAUGU
20. B19  0.0249 KA relative to UGCAUGU
21. B27  0.0249 KA relative to UGCAUGU
22. B29  0.0257 KA relative to UGCAUGU
23. B13  0.0276 KA relative to UGCAUGU
24. B25  0.0307 KA relative to UGCAUGU
25. B11  0.0369 KA relative to UGCAUGU
26. B23  0.0377 KA relative to UGCAUGU
27. B28  0.0399 KA relative to UGCAUGU
28. B26  0.0459 KA relative to UGCAUGU
29. B9  0.0467 KA relative to UGCAUGU
30. B24  0.0749 KA relative to UGCAUGU
